Numbering of substitutions follows the chain as printed.

Holding throughout (test): PBM; 200 nM protein, PBS
What all share (settings): dsDNA, one strand shown

The target of test [1] is HOXB9 (Homo sapiens, UniProt P17482 171-250, T197M).
In test [2] the target is HOXC9 (Homo sapiens, UniProt P31274 178-260, K195R).
Test [3] concerns the target T1, VENTX (Homo sapiens, UniProt O95231 78-163).
T1 sequence: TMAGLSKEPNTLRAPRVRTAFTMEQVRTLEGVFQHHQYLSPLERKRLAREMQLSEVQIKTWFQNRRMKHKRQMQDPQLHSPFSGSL

The target in test [4] is T2, VENTX (Homo sapiens, UniProt O95231 78-163, Y115F).
T2 sequence: T1 sequence with Y38F

For test [5], the target named is HOXB9 (Homo sapiens, UniProt P17482 171-250).
The target of test [6] is HOXC9 (Homo sapiens, UniProt P31274 178-260, R193K).
For test [7], the target named is HOXC10 (Homo sapiens, UniProt Q9NYD6 254-340, K271E).
In test [8] the target is VAX1 (Homo sapiens, UniProt Q5SQQ9 86-172).
The target of test [9] is HOXB9 (Homo sapiens, UniProt P17482 171-250, R186Q).
The target in test [10] is HOXA2 (Homo sapiens, UniProt O43364 129-215, Y150S).
The target in test [11] is HOXA2 (Homo sapiens, UniProt O43364 129-215).
The target in test [12] is T3, PAX4 (Homo sapiens, UniProt O43316 9-242, R200Q).
T3 sequence: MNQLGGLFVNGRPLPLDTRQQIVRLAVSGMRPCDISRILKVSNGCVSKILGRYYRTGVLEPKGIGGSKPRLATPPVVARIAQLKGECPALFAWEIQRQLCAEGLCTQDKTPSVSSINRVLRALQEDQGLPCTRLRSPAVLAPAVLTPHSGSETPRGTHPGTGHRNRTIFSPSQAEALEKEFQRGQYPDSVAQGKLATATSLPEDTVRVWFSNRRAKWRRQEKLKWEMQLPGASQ

The target in test [13] is HOXC9 (Homo sapiens, UniProt P31274 178-260, R222W).
For test [14], the target named is T4, PAX4 (Homo sapiens, UniProt O43316 9-242, R200K).
T4 sequence: T3 sequence with Q192K

The target of test [15] is T5, PAX4 (Homo sapiens, UniProt O43316 9-242).
T5 sequence: T3 sequence with Q192R

For test [16], the target named is T6, PAX4 (Homo sapiens, UniProt O43316 9-242, F177V).
T6 sequence: T3 sequence with F169V, Q192R

Test [17] addresses T7, PAX4 (Homo sapiens, UniProt O43316 9-242, F177Y).
T7 sequence: T3 sequence with F169Y, Q192R

The target in test [18] is T8, PAX4 (Homo sapiens, UniProt O43316 9-242, R227W).
T8 sequence: T3 sequence with Q192R, R219W

Chain of VAX1 (Q5SQQ9 86-172): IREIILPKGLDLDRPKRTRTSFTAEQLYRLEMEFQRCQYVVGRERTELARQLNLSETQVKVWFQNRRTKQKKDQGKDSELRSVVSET
Chain of HOXC10 (Q9NYD6 254-340 K271E): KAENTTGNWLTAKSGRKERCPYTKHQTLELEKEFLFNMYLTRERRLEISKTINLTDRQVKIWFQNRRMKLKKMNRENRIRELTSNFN
Chain of HOXC9 (Homo sapiens, UniProt P31274 178-260, K195R) (P31274 178-260 K195R): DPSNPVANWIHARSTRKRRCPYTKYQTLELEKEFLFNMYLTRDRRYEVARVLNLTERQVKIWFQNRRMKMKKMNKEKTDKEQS
Chain of HOXB9 (Homo sapiens, UniProt P17482 171-250, T197M) (P17482 171-250 T197M): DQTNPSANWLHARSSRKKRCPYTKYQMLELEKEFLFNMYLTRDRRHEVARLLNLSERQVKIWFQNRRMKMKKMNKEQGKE
Chain of HOXA2 (Homo sapiens, UniProt O43364 129-215) (O43364 129-215): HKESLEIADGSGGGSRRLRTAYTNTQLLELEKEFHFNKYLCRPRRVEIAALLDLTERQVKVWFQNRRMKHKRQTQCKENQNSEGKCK
Chain of HOXA2 (Homo sapiens, UniProt O43364 129-215, Y150S) (O43364 129-215 Y150S): as the sequence (O43364 129-215) above, with Y22S counted along it
Chain of HOXC9 (Homo sapiens, UniProt P31274 178-260, R193K) (P31274 178-260 R193K): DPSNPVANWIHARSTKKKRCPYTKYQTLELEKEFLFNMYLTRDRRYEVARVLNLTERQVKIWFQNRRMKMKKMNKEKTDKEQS
Chain of HOXC9 (Homo sapiens, UniProt P31274 178-260, R222W) (P31274 178-260 R222W): as the sequence (P31274 178-260 R193K) above, with K16R, R45W counted along it
Chain of HOXB9 (Homo sapiens, UniProt P17482 171-250) (P17482 171-250): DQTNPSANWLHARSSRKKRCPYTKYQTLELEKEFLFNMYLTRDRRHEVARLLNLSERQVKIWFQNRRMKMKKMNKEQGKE
Chain of HOXB9 (Homo sapiens, UniProt P17482 171-250, R186Q) (P17482 171-250 R186Q): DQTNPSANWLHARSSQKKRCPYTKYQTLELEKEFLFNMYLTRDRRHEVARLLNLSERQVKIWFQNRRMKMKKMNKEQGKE

Take GGCAATTA: the binding signal in test [1] is 10.2 upbm affinity estimate (log intensity, higher = more binding, comparable within an allelic series); in test [2], 12.6 upbm affinity estimate (log intensity, higher = more binding, comparable within an allelic series); in test [3], 12.5 upbm affinity estimate (log intensity, higher = more binding, comparable within an allelic series); in test [4], 11.8 upbm affinity estimate (log intensity, higher = more binding, comparable within an allelic series); in test [5], 11.8 upbm affinity estimate (log intensity, higher = more binding, comparable within an allelic series); in test [6], 12.5 upbm affinity estimate (log intensity, higher = more binding, comparable within an allelic series). The binding signal in test [7] is 12 upbm affinity estimate (log intensity, higher = more binding, comparable within an allelic series); in test [8] it was 12.9 upbm affinity estimate (log intensity, higher = more binding, comparable within an allelic series); in [9] it was 11.5 upbm affinity estimate (log intensity, higher = more binding, comparable within an allelic series); in test [10] it was 10.8 upbm affinity estimate (log intensity, higher = more binding, comparable within an allelic series); in test [11] it was 12.5 upbm affinity estimate (log intensity, higher = more binding, comparable within an allelic series).

In the case of TAATTGCA, the binding signal in [1] is 10.2 upbm affinity estimate (log intensity, higher = more binding, comparable within an allelic series); in test [4], 11.6 upbm affinity estimate (log intensity, higher = more binding, comparable within an allelic series); in [7], 11.8 upbm affinity estimate (log intensity, higher = more binding, comparable within an allelic series); in test [10] it was 11 upbm affinity estimate (log intensity, higher = more binding, comparable within an allelic series); in [11] it was 12.3 upbm affinity estimate (log intensity, higher = more binding, comparable within an allelic series).

CAATTATC: the binding signal in [12] was 11.8 upbm affinity estimate (log intensity, higher = more binding, comparable within an allelic series); in test [10], 10.9 upbm affinity estimate (log intensity, higher = more binding, comparable within an allelic series); in test [11], 12.1 upbm affinity estimate (log intensity, higher = more binding, comparable within an allelic series).

GTCAATTA: the binding signal in [2] is 11.9 upbm affinity estimate (log intensity, higher = more binding, comparable within an allelic series); in [6], 11.9 upbm affinity estimate (log intensity, higher = more binding, comparable within an allelic series); in [8] it was 13.3 upbm affinity estimate (log intensity, higher = more binding, comparable within an allelic series); in test [13], 10.7 upbm affinity estimate (log intensity, higher = more binding, comparable within an allelic series); in test [10], 10.7 upbm affinity estimate (log intensity, higher = more binding, comparable within an allelic series); in [11] it was 12.3 upbm affinity estimate (log intensity, higher = more binding, comparable within an allelic series).

As for ACTAATTA, the binding signal in test [1] was 10.1 upbm affinity estimate (log intensity, higher = more binding, comparable within an allelic series); in [2] it was 12.5 upbm affinity estimate (log intensity, higher = more binding, comparable within an allelic series); in [3], 13.3 upbm affinity estimate (log intensity, higher = more binding, comparable within an allelic series); in [14], 12.2 upbm affinity estimate (log intensity, higher = more binding, comparable within an allelic series); in test [4], 12.6 upbm affinity estimate (log intensity, higher = more binding, comparable within an allelic series); in [15], 12.7 upbm affinity estimate (log intensity, higher = more binding, comparable within an allelic series). The binding signal was 12.7 upbm affinity estimate (log intensity, higher = more binding, comparable within an allelic series) in test [12]; 10.8 upbm affinity estimate (log intensity, higher = more binding, comparable within an allelic series) in test [16]; 11.9 upbm affinity estimate (log intensity, higher = more binding, comparable within an allelic series) in [7]; 11.4 upbm affinity estimate (log intensity, higher = more binding, comparable within an allelic series) in [17]; 14 upbm affinity estimate (log intensity, higher = more binding, comparable within an allelic series) in test [8]; 11.4 upbm affinity estimate (log intensity, higher = more binding, comparable within an allelic series) in test [18]. The binding signal in test [10] is 11 upbm affinity estimate (log intensity, higher = more binding, comparable within an allelic series); in test [11] it was 13.3 upbm affinity estimate (log intensity, higher = more binding, comparable within an allelic series).

For the sequence TCAATTAA, the binding signal was 12.4 upbm affinity estimate (log intensity, higher = more binding, comparable within an allelic series) in test [3]; 11.6 upbm affinity estimate (log intensity, higher = more binding, comparable within an allelic series) in test [4]; 11.8 upbm affinity estimate (log intensity, higher = more binding, comparable within an allelic series) in [12]; 13.3 upbm affinity estimate (log intensity, higher = more binding, comparable within an allelic series) in [8]; 10.7 upbm affinity estimate (log intensity, higher = more binding, comparable within an allelic series) in [10]; 12.4 upbm affinity estimate (log intensity, higher = more binding, comparable within an allelic series) in test [11].

Take CAATTAGC: the binding signal in test [3] was 13.1 upbm affinity estimate (log intensity, higher = more binding, comparable within an allelic series); in test [14], 11.6 upbm affinity estimate (log intensity, higher = more binding, comparable within an allelic series); in test [4] it was 12.3 upbm affinity estimate (log intensity, higher = more binding, comparable within an allelic series); in test [15], 12.2 upbm affinity estimate (log intensity, higher = more binding, comparable within an allelic series); in test [12], 12 upbm affinity estimate (log intensity, higher = more binding, comparable within an allelic series); in [16], 10.3 upbm affinity estimate (log intensity, higher = more binding, comparable within an allelic series). Also, the binding signal was 10.8 upbm affinity estimate (log intensity, higher = more binding, comparable within an allelic series) in test [17]; 13.5 upbm affinity estimate (log intensity, higher = more binding, comparable within an allelic series) in [8]; 10.8 upbm affinity estimate (log intensity, higher = more binding, comparable within an allelic series) in [18]; 10.7 upbm affinity estimate (log intensity, higher = more binding, comparable within an allelic series) in test [10]; 12.6 upbm affinity estimate (log intensity, higher = more binding, comparable within an allelic series) in test [11].

Values taken from PMC11006913.
